DT40 TDP1 CPT: qHTS for Inhibitors of human tyrosyl-DNA phosphodiesterase 1 (TDP1): qHTS in cells in presence of CPT. AID 686979, 2013. chicken DT40 Tdp1-/-;hTDP1 cells + 20 nM CPT, ATP luminescence, 48 h. Potency, µM (top dose mostly 46.2 µM), inactives show at the top dose activity change, negative = growth inhibition, most hits filed as inhibitors. 420,000 tested, 12% active; further: potency means the concentration at half of the fitted maximal effect; nearly all actives have a fitted effect of over 55% in size
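Chicken DT40 Tdp1-/- cells stably complemented with human TDP1 were seeded at 400 cells/well in medium containing 20 nM camptothecin, exposed to pin-transferred compounds, and grown at 37 °C for at least 48 hr. Viability was read as ATP luminescence.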
HT1080-NT tox: qHTS for induction of synthetic lethality in tumor cells producing 2HG: qHTS for the HT-1080-NT fibrosarcoma cell line; HT-1080-NT fibrosarcoma viability, CellTiter-Glo ATP luminescence, 48 h; Potency, µM (highest dose often 46.1 µM), without a hit: top-dose activity, negative = less viability, actives largely listed as cytotoxic; 360,000 tested, 1.6% active; AID 686970, 2013;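 further: NT is the 2HG producing partner of a matched IDH1 knockdown line; potency means the concentration at half of the fitted maximal effect; 0% = DMSO-treated cells and -100% = media-only wells without cells; nearly all actives have a fitted effect of over 55% in size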
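A 48-hour cytotoxicity screen used HT-1080-NT cells plated 2 hours before compound delivery. ATP-based CellTiter-Glo luminescence measured viability, normalized to DMSO and no-cell controls.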
TDP1 cell noCPT: qHTS for Inhibitors of human tyrosyl-DNA phosphodiesterase 1 (TDP1): qHTS in cells in absence of CPT. DT40 Tdp1-/- hTDP1 cells, no CPT, ATP luminescence, 48 h. 420,000 tested, 15% active. Potency, µM (series often up to 46.2 µM), without a hit: top-dose activity change, negative = growth inhibition, hits mostly inhibitors; further: potency means the concentration at half of the fitted maximal effect; nearly all actives have a fitted effect of over 55% in size
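Growth of hTDP1-complemented DT40 Tdp1-knockout cells is measured by ATP luminescence after at least 48 hr compound exposure at 37 °C, with DMSO substituting for the 20 nM CPT used in the parallel screen.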
HT1080 IDH1KD tx: qHTS for induction of synthetic lethality in tumor cells producing 2HG: qHTS for the HT-1080-IDH1KD cell line. AID 686971, 2013. Potency, µM (series often up to 46.1 µM), inactives show at the top dose activity, negative = toxicity, actives largely listed as cytotoxic. HT-1080 IDH1 knockdown viability, ATP luminescence, 48 h. 360,000 tested, 2% active;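 further: potency means the concentration at half of the fitted maximal effect; 0% = DMSO wells and -100% = cell-free medium wells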
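Knockdown cells (IDH1KD HT-1080) received compounds 2 h after plating at 750 cells/well and were kept 48 h at 37 °C in 5% FBS RPMI. A CellTiter-Glo luminescence read gave % activity for curve fitting.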
IL1B secr inh: qHTS for Inhibitors of Inflammasome Signaling: IL-1-beta AlphaLISA Primary Screen | THP-1 LPS/ATP IL-1B secretion, AlphaLISA, 16 h; active compounds read low | activity change, % at 57.5 µM | 360,000 tested, 4.7% active; in the data active means activity change below about -50%; inconclusive means mostly about -30% to -49%
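THP-1 cells pretreated 1 hr with compounds (up to 57.5 uM final), then stimulated with LPS (250 ng/mL final) plus ATP (1.25 mM final); secreted IL-1B measured by AlphaLISA after 16 hr, decreased signal indicating inhibition.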
Numbers without * were called inactive; ? = inconclusive; . = not tested or not shown; [ ] = dose if it differs, or a comment. Hits are enriched below; roughly 19% of the tested compounds scored in any of these assays. Unless noted, the call rests on the fitted dose curve; in most records, active means well fitted curve in the direction sought with a large enough effect; inconclusive means small, poorly fitted or top-dose-only effect, or another doubt; inactive means no such curve, though single readings can be large; an effect the other way counts as inactive or inconclusive. Unless noted, on the % scale 0 is the no-effect control and ±100 the full control effect.

SMILES	DT40 TDP1 CPT	HT1080-NT tox	TDP1 cell noCPT	HT1080 IDH1KD tx	IL1B secr inh
CC(=O)c1ccc(S(=O)(=O)N(C)CC(=O)NCC2CCCCC2)cc1	5.5%	-4.1%	-17.0%	6.1%	14.6
Cc1sc2ccccc2[n+]1CCCCI	?	.	20µM*	.	.
Cn1cc(CN2CCN(c3ccc(Cl)cn3)CC2)c(-c2ccccc2F)n1	?	3.5%	?	4.0%	?
CC1NC(=O)c2cc3ccccc3cc2-n2c1nc1cc(F)ccc1c2=O (stereo not drawn)	-12.3%	-0.8%	?	0.0%	12.1
Cc1nc2nc(C)n(CCN3CCOCC3)c(=O)c2c(-c2cccc([N+](=O)[O-])c2)c1C(=O)CCCCCCCCCCN1CCC(c2ccccc2)(c2ccccc2)CC1	?	?	?	20.6µM*	-99.1*
FC(F)Oc1ccc(-n2cc(-c3ccc(Cl)cc3)[n+]3c2CCCCC3)cc1	4.61µM*	0.2%	4.61µM*	-6.6%	-18.8
O=C(NCCC1CCCCN1S(=O)(=O)c1ccccc1)C(=O)NCc1ccccc1F (stereo not drawn)	?	-3.6%	?	-7.0%	?
CC(C)(C)OC(=O)NCCCCCNC(=O)c1nc[nH]c1C(=O)NCCCCCNC(=O)OC(C)(C)C	11.6µM*	-25.0%	10.3µM*	-14.0%	19.5
Cc1cccc(-c2nc3c4ccccc4n(Cc4cccc(Cl)c4)c(=O)n3n2)c1	20.6µM*	.	10.3µM*	.	.
O=C1C(Nc2ccc(O)cc2)=C/C(=N/S(=O)(=O)c2cccs2)c2ccccc21	1.16µM*	2.31µM*	1.46µM*	1.46µM*	-99.5*
Cc1onc(-c2c(F)cccc2Cl)c1C(=O)Nc1cc(S(=O)(=O)N2CCCCC2)ccc1O	16.4µM*	?	16.4µM*	-14.5%	-17.1
O=C(C[N+]1(CC#Cc2ccccc2)CCOCC1)c1ccccc1	?	-9.3%	16.4µM*	10.7%	-18.9
COc1cccc(/C=N/NC(=O)C[n+]2ccccc2)c1O	-2.6%	0.8%	-9.5%	-1.0%	9.2
O=C1COc2ccc(C(=O)CSc3nnc(-c4cccs4)n3Cc3ccccc3)cc2N1	?	-10.2%	?	-5.4%	4.0
O=C(c1ccc(Br)o1)N(Cc1ccccc1)c1ccccn1	-18.5%	-9.6%	-22.2%	-17.7%	15.9
COc1ccc(CCNC(=O)c2cc(=O)c3cc(C)c(C)cc3o2)cc1OC	-29.7%	.	7.31µM*	.	.
COc1cc(C(=O)Nc2ccc3nc4n(c(=O)c3c2)CCCC4)ccc1Br	-22.3%	3.6%	?	2.6%	-16.2
Cc1c(NC(=O)Nc2ccc(Cl)c(C(F)(F)F)c2)c(=O)n(-c2ccccc2)n1C	-25.2%	.	-20.9%	.	.
O=C(Nc1cccc(Cl)c1)c1c(NC(=O)C(F)(F)F)sc2c1CCCC2	6.51µM*	.	3.26µM*	.	.
O=C(NCc1ccccc1)c1ccc2nc(N3CCOCC3)sc2c1	-0.6%	20.9%	-22.5%	-1.4%	37.4
CCCCn1nnnc1NCc1cccnc1	8.2µM*	-0.7%	13µM*	1.6%	-3.0
O=C(Nc1ccc(S(=O)(=O)Nc2ncccn2)cc1)c1ccccc1Br	-15.4%	-5.9%	-0.8%	0.4%	58.1
O=C(C[n+]1cccc2cccc(O)c21)c1ccccc1	?	.	-12.1%	.	.
O=C(c1ccc(Br)s1)N1CCN(c2ccccn2)CC1	-25.5%	-0.9%	-10.7%	0.9%	-17.5
Cc1cccc(N2CCN(C(c3ccccc3)c3nnc(-c4ccccc4Cl)o3)CC2)c1C (stereo not drawn)	20.6µM*	.	?	.	.
SMILES	DT40 TDP1 CPT	HT1080-NT tox	TDP1 cell noCPT	HT1080 IDH1KD tx	IL1B secr inh
CC(C)C[C@@H](CN1CCCC1CN1C(=S)NC[C@@H]1Cc1ccccc1)N1C[C@H](Cc2ccc(O)cc2)N(CCc2ccccc2)C1=S (stereo partly drawn)	18.4µM*	?	?	-1.0%	8.7
C[C@@]12C(C[C@H](O)[C@@]34C[C@@H](CCC13)[C@@H](CO)C4=O)[C@](C)(C(=O)O)CC[C@@H]2O (stereo partly drawn)	?	29.1µM*	?	?	-4.8
O=c1ccc2c(ccc3ncccc32)o1	-17.0%	0.5%	11.6µM*	2.9%	?
COc1ccccc1NC(=O)c1ccc(CS(=O)(=O)c2ccc(C)cc2)cc1	?	-7.7%	8.4%	-21.5%	106.3
Cc1ccc2[nH]cc(C(=O)NCc3cccs3)c(=O)c2c1	23.1µM*	-26.1%	23.1µM*	2.7%[9.24 µM]	-70.5*
COc1ccc(CNC(=O)c2cc(C)nn2-c2ccccc2)cc1	-11.0%	-0.6%	0.3%	5.1%	-7.0
CC/C(=N\NC(=O)c1ccc(N2CCCC2=O)cc1)c1ccccc1	0.4%	-4.0%	4.5%	0.5%	7.1
Cc1ccc(S(=O)(=O)N[C@H](CNCc2ccccc2)C(C)C)cc1	?	-2.7%	?	1.1%	-7.6
CC1=Cc2ccccc2C(C#N)N1C(=O)c1ccccc1 (stereo not drawn)	20.6µM*	?	18.4µM*	?	22.7
CCc1nc2ccc(C(=O)NCCN3CCNC3=O)cn2c1N(C)CCC(C)C	-15.3%	9.8%	?	11.6%	-8.4
O=C(CCN1C(=O)/C(=C/c2cccs2)SC1=S)Nc1ccccn1	?	-7.9%	?	2.5%	0.0
COc1ccc(NC(=O)c2ccc(-c3ccccc3C(F)(F)F)o2)cc1	?	-5.0%	16.4µM*	-14.7%	2.4
CCN(CC)CCNC(=O)Cn1ncc2c([nH]c3ccccc32)c1=O	9.7%	.	8.1%	.	.
CCOC(=O)[C@]12CCCC=C1N(Cc1ccco1)C(=O)[C@H](CC(=O)NCc1cccs1)C2	?	20.3%	25.9µM*	2.3%	-11.6
CN(C(=O)C(=O)Nc1ccc2nc3n(c(=O)c2c1)CCCCC3)c1cccc(C(F)(F)F)c1	4.0%	.	-0.7%	.	.
COc1ccccc1CNc1nc(NCCOc2ccccc2)c2sccc2n1	5.8µM*	?	5.8µM*	?	-92.5*
N#Cc1ccc(Nc2nc(-c3ccccc3)c(C(=O)c3ccccc3)s2)cc1	18.4µM*	?	23.1µM*	?	-52.4*
CCCC(=O)N1CCCC1(C)C(=O)Nc1ccc(-n2cncn2)cc1 (stereo not drawn)	10.1%	-1.6%	28.3%	15.0%	-6.4
C/C(=N/NC(=O)c1ccc(Br)o1)C(C)C	-0.2%	12.3%	-13.4%	8.4%	-0.1
O=C(c1ccco1)N1CCN(Cc2cc(=O)c(OCc3ccccc3Cl)co2)CC1	-7.0%	16.5%	?	15.4%	-8.5

Screening results: PubChem, National Center for Advancing Translational Sciences (NCATS)
